In PubChem BioAssay (NCATS):
Unmarked numbers belong to inactive results. Results filed as inconclusive are left out. The source made the active and inactive calls. Unless noted, calls follow the shape of the dose curve; as a rule, active = well fitted curve in either direction with a large enough effect (not every such curve was filed as active); inconclusive = small, poorly fitted or top-dose-only effect, or another doubt; inactive = flat fitted curve, though single readings scatter.

Experiments:
[1] = molecular target: Lysosomal acid glucosylceramidase (Homo sapiens) (UniProt P04062); assay: Glucocerebrosidase-p2 (AID 348; in the data active = potency below about 10 µM; also: potency is read from the fitted curve at half-maximal effect); details: purified GBA, blue fluorogenic substrate, 40 min
Lysosomal acid glucosylceramidase (Homo sapiens), sequence (P04062 whole entry, looked up): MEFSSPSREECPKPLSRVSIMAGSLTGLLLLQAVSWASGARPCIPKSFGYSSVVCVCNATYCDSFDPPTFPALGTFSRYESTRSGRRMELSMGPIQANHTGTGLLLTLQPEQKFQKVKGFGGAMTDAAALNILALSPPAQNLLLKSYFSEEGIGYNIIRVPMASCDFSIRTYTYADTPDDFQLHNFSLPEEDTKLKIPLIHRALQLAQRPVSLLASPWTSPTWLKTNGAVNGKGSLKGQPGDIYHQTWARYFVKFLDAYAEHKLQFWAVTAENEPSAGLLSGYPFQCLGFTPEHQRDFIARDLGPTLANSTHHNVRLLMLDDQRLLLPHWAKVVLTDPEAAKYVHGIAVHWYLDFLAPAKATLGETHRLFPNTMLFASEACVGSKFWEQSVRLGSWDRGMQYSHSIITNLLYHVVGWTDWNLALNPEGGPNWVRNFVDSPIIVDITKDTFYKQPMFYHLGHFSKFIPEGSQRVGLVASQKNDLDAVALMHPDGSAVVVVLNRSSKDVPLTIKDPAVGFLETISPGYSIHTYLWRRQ
How it was run: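 Compounds titrated from 0.6 nM upwards against 0.2 nM enzyme in pH 5.9 citric acid/KH2PO4, taurocholate, tween-20; blue fluorogenic substrate 80 uM, 40 min room temperature, stopped and read Ex 365/Em 440 for AC50.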

[2] = AP1 Signaling Pathway (AID 357); details: ME-180 AP-1-bla reporter, EGF-induced, beta-lactamase ratio, 5 h; at 7.69 µM (top of the series) unless noted;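 also: ME-180 reporter cells stimulated with EGF at its EC50 level; % is scaled to controls: 0 for no effect and ±100 for the full control effect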
How it was run: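 Cells are seeded overnight, exposed to compound titrations and an EC50 level of EGF for 5 hours at 37 °C, then loaded with CCF4 dye for 2.5 hours. Beta-lactamase activity under the AP-1 element is read as a blue/green ratio.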

[3] = molecular target: Cytochrome P450 1A2 (Homo sapiens) (UniProt P05177); assay: p450-cyp1a2 (AID 410; calls by dose curve; also: potency is read from the fitted curve at half-maximal effect;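 as to activity change, negative = inhibition: -100% = full effect of reference inhibitor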); details: recombinant CYP1A2, luciferin-ME demethylation, luminescence; series mostly up to 11.4 µM
Cytochrome P450 1A2 (Homo sapiens), sequence (P05177 whole entry, looked up): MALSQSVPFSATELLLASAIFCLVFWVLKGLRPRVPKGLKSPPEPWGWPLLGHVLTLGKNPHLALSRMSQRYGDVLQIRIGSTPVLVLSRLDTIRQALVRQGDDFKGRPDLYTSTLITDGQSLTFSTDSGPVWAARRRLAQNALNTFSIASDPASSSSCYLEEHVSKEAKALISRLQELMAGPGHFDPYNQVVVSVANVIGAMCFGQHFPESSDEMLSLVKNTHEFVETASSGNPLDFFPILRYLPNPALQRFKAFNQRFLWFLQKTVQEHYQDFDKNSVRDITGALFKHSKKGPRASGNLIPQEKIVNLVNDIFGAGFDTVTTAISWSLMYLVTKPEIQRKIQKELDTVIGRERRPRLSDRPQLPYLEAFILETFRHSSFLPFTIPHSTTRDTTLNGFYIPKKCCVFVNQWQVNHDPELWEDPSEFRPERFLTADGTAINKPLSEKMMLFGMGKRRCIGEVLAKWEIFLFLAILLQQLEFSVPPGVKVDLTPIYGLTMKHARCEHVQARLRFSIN
How it was run: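 20nM CYP1A2 with 100uM Luciferin-ME (at Km) in 100mM KPO4; compound preincubated 10 min, NADPH regeneration added, 60 min at room temperature. Luciferin quantified by luminescence after detection reagent; normalized to 57 uM furafylline.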

[4] = NFAT Signaling Pathway (AID 444); details: Jurkat NFAT-bla M1, carbachol, beta-lactamase ratio, 5 h; at 7.69 µM (top of the series) unless noted;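 also: carbachol stimulus at about its EC50 of 1 µM final; % is scaled to controls: 0 for no effect and ±100 for the full control effect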
How it was run: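 Jurkat cells carrying an NFAT-driven β-lactamase reporter and co-transfected muscarinic M1 receptor were treated with compound plus carbachol (1 uM final, an EC50 level) for 5 h at 37 °C. CCF4 loading followed for 1 h at RT; 460/530 nm ratio gave %activity.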

[5] = Stat Signaling Pathway (AID 446); details: ME-180 (cervical carcinoma) SIE beta-lactamase reporter, IL-6 stimulated, 5 h; at 7.69 µM (top of the series) unless noted;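 also: ME-180 cervical cancer cells given 40 pM IL-6 alongside compound; SIE-controlled beta-lactamase reporter measured as 460/530 nm FRET emission ratio; % is scaled to controls: 0 for no effect and ±100 for the full control effect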
How it was run: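 IL-6/STAT signaling read in ME-180 cells via an SIE beta-lactamase reporter. Stimulus was 40 pM IL-6 (its AC50) for 5 hrs, so both activation and inhibition register.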

[6] = molecular target: Glucocorticoid receptor (Homo sapiens) (UniProt P04150); assay: GR-GFP Redistribution (AID 450;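 active = compounds whose dose series gives a full or clear partial fitted curve of increased nuclear translocation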; also: potency is read from the fitted curve at half-maximal effect); details: U2OS GR-GFP nuclear translocation, laser cytometry, 2 h
Glucocorticoid receptor (Homo sapiens), sequence (P04150 whole entry, looked up, the tested form may be a part): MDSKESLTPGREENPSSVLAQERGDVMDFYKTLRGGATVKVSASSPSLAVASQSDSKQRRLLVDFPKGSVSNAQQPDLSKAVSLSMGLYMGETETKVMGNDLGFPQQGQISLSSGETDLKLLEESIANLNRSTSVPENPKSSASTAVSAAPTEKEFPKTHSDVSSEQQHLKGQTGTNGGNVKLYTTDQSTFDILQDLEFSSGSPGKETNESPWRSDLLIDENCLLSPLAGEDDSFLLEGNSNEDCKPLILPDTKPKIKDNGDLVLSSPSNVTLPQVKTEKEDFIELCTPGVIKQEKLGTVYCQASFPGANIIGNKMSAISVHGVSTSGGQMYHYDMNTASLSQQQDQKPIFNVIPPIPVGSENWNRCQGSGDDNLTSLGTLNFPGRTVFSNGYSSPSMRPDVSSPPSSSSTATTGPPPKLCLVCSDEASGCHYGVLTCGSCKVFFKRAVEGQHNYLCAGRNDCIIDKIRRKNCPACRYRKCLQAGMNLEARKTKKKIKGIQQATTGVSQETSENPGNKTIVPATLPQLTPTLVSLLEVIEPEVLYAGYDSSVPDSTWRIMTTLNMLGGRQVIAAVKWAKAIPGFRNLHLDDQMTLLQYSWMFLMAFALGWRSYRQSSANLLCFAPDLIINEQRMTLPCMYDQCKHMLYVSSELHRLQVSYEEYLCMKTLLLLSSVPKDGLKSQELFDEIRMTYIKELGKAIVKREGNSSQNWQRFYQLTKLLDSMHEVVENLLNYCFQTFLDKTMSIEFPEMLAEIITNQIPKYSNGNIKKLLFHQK

[7] = molecular target: Glucocorticoid receptor (Homo sapiens) (UniProt P04150); assay: GR-EFC Redistribution (AID 451; calls by dose curve; also: potency is read from the fitted curve at half-maximal effect); details: CHO-K1 GR-EFC translocation, beta-gal luminescence, 2 h
How it was run: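 CHO-K1 cells stably expressing nuclear-localized β-gal enzyme acceptor and GR fused C-terminally to the enzyme donor fragment; ligand-driven nuclear translocation restores β-gal by complementation. Compounds titrated up to 46 uM final, 2 h at 37 °C; luminescence read.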

[8] = molecular target: Mitogen-activated protein kinase 10 (Mus musculus) (UniProt Q61831); assay: JNK3 AlphaScreen Assay (AID 530); details: JNK3 lysate, c-Jun phosphorylation; series mostly up to 11.4 µM;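 also: kinase came from lysate of stimulated human HepG2 cells; signal reports phosphorylation of biotinylated GST-cJun 1-79 at Ser73 with 10 µM ATP; % is scaled to controls: 0 for no effect and ±100 for the full control effect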
How it was run: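 Inhibitors reduce antibody binding to phosphorylated biotin-cJun, lowering AlphaScreen luminescence. Lysates from HepG2 cells pre-activated by IL-1beta plus TNF-alpha supplied JNK3; compounds were titrated.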

[9] = molecular target: 3',5'-cyclic-AMP phosphodiesterase 4B (Homo sapiens) (UniProt Q07343); assay: qHTS Assay for Inhibitors of PDE-IV (AID 607; active = well fitted activation curve with a large enough effect in the main read-out, with a control signal flat, not every such curve was filed as active; also: % of control where 0% means no effect); details: HEK293 ACTOne CNG channel cells, membrane potential fluorescence; series mostly up to 22.9 µM
3',5'-cyclic-AMP phosphodiesterase 4B (Homo sapiens), sequence (Q07343 whole entry, looked up): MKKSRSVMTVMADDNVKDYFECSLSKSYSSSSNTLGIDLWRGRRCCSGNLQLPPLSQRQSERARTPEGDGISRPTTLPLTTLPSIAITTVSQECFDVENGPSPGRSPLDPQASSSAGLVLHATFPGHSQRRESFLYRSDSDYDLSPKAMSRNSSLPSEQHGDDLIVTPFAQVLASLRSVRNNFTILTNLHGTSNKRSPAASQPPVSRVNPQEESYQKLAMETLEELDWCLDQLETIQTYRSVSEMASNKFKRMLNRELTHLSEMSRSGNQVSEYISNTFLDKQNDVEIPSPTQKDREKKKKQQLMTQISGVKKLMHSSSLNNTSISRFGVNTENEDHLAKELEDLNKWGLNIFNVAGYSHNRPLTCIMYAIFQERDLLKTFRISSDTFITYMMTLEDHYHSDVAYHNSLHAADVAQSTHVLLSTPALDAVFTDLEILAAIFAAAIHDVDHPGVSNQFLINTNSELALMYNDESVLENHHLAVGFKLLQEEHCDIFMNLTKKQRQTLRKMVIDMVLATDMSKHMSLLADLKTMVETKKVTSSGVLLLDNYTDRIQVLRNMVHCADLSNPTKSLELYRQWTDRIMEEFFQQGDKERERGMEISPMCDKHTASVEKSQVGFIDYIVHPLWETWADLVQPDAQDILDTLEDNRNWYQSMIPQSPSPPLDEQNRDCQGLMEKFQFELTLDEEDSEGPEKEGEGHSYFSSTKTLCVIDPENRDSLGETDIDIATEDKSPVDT
How it was run: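 Live HEK293 cells with a modified cyclic nucleotide-gated (CNG) channel report intracellular cAMP via membrane-potential dye fluorescence (ex 535/em 590 nm). Endogenous PDE-IV was targeted. Compounds were tested at up to 22.9 uM final; RO 20-1724 100 uM served as control.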

Structure (SMILES)	Potency [1] [µM]	activity change, negative = inhibition [2] [%]	Potency [3]	activity change, negative = inhibition [4] [%]	activity, negative = inhibition [5] [%]	Potency [6] [µM]	Potency [7] [µM]	Potency [8]	Potency [9]	activity change, negative = inhibition [3]
O=C1CCC(c2ccccc2)(c2ccccc2)CC1	> 11.4	5.18	inactive	-2.6	1.75	> 46	> 9.22	inactive	inactive	
O=C(O)/C=C\C(=O)Nc1ncn[nH]1	> 11.4	8.44	inactive	2.25	2.6	> 46	> 9.22	inactive	inactive	
CS(=O)(=O)N(CC(=O)O)Cc1ccccc1	> 11.4	13.2	inactive	14.9	10.2	> 46	> 9.22	inactive	inactive	
O=[N+]([O-])/C=C\c1cc2ccccc2[nH]1	> 11.4	-11.8	1.26 µM (active)	12.4	23.3	> 46	> 9.22	inactive	inactive	
NCCSS(=O)(=O)CCN	> 11.4	7.23		7.63	-25	> 46	> 9.22	inactive	inactive	-17.1% [at 2.29 µM]
N#CCCn1c(=O)c(-c2ccccc2)nc2cnc(Oc3cccc(Cl)c3)nc21	> 11.4	-25.4	2.51 µM (active)	-23.9	-4.6	> 9.22	> 46	inactive	inactive	
O=C1Nc2ccccc2C1=Nc1ccc(S(=O)(=O)Nc2nccs2)cc1	> 11.4	-7.86	inactive	12.8	-9.11	> 46	> 9.22	inactive	inactive	
CSc1ncnc2c1ncn2[C@@H]1O[C@@H](CO)[C@H](O)O[C@@H]1O	> 11.4	-6.79		22.2	22.9	> 46	> 9.22	inactive	inactive	-5.2% [at 2.29 µM]
Nc1nc2c(c(=O)[nH]1)CN(c1ccc(S(N)(=O)=O)cc1)CN2	> 11.4	-2.56		12	1.71	> 46	> 9.22	inactive	inactive	8.8% [at 2.29 µM]
O=C(O)CCSC1=NCCN1	> 11.4	1.39	inactive	4.68	6.09	> 46	> 9.22	inactive	inactive	
O=C(O)[C@@H]1CCN(Cc2oc(CO)cc(=O)c2O)C1	> 11.4	6.76	10 µM (active)	-8.96	16.1	> 46	> 9.22	inactive	inactive	
O=S1(=O)N[C@H]2CC[C@@H]3NS(=O)(=O)N[C@H]4CC[C@H](N1)N4S(=O)(=O)N23	> 11.4	-14.2	inactive	23.9	-2.8	> 46	> 9.22	inactive	inactive	
COc1ccc2c3c([nH]c2c1)[C@H]1C[C@@H]2[C@@H](C[C@@H](O)[C@H](OC)[C@H]2C(=O)O)CN1CC3	> 11.4	-5.49	inactive	0.887	-7.32	> 46	> 9.22	inactive	inactive	
N[C@H](C(=O)O)[C@H](N)C(=O)O	> 11.4	9.49	inactive	-1.65	4.68	> 46	> 9.22	inactive	inactive	
NS(=O)(=O)c1cc2c(cc1Cl)=NC(CCC(=O)O)=NS=2(=O)O	> 11.4	-7.99	inactive	7.52	10.8	> 46	> 9.22	inactive	inactive	
Nc1nccc(Nc2ccc(S(N)(=O)=O)cc2)n1	> 11.4	2.96	inactive	-13.6	-5	> 46	> 9.22	inactive	inactive	

Structure (SMILES)	Potency [1] [µM]	activity change, negative = inhibition [2] [%]	Potency [3]	activity change, negative = inhibition [4] [%]	activity, negative = inhibition [5] [%]	Potency [6] [µM]	Potency [7] [µM]	Potency [8]	Potency [9]	activity change, negative = inhibition [3]
O=C(O)[C@H](Cc1cc(I)c(O)c(I)c1)C1CCCCC1	> 11.4	-29.2		1.46	-16	> 46	> 9.22	inactive	inactive	-8.8% [at 2.29 µM]
O=C1[C@@H]2[C@@H]3C=C[C@H]([C@@H]2C(=O)N1CN1CCSCC1)[C@@H]1[C@@H]2C(=O)N(CN4CCSCC4)C(=O)[C@@H]2[C@H]31	> 11.4	11.7	inactive	5.4	-1.73	> 46	> 9.22	inactive	inactive	
CC1(C)O[C@H]2[C@@H](O1)[C@@H](On1nnc3ccc(Cl)cc31)O[C@@H]2[C@@H]1COC(C)(C)O1	> 11.4	-0.0878		3.42	2.63	> 46	> 9.22	inactive	inactive	-10.9% [at 2.29 µM]
NC(=O)[C@@H]1CCCN1Cc1ccc2c(c1)OCO2	> 11.4	-6.11	3.16 µM (active)	7.42	6.27	> 46	> 9.22	inactive	inactive	
O=c1c[n+](CC[n+]2cc(=O)o[nH]2)[nH]o1	> 11.4	2.98	2.51 µM (active)	12.3	4.21	> 46	> 9.22	inactive	inactive	
NS(=O)(=O)c1ccc(NC2(C(=O)O)CCCC2)cc1	> 11.4	-4.84	0.794 µM (active)	2.12	11.8	> 46	> 9.22	inactive	inactive	
CC(C)CN=C(N)N=C(N)N	> 11.4	6.14	inactive	11.1	1.4	> 46	> 9.22	inactive	inactive	
O=C(O)c1ccc([N+]2=Cn3c(nc4ccccc43)C2)cc1	> 11.4	-0.795	5.01 µM (active)	9.31	0.556	> 46	> 9.22	inactive	inactive	
Nc1cc(S(=O)(=O)O)cc2ccc(S(=O)(=O)O)cc12	> 11.4	1.79		2.43	-1.78	> 46	> 9.22	inactive	inactive	-18.1% [at 2.29 µM]
O=C(O)[C@@H]1Cc2c([nH]c3ccccc23)[C@@H](CCCCO)N1	> 11.4	-12.4		3.55	-0.601	> 46	> 9.22	inactive	inactive	-9.6% [at 2.29 µM]
CC1(C)O[C@H]2[C@@H](c3[nH]nc4c(=O)[nH]c(=O)[nH]c34)OC[C@H]2O1	> 11.4	8.08	inactive	-14.8	8.45	> 46	> 9.22	inactive	inactive	
CCOC(=O)CCCN	> 11.4	-4.22	6.31 µM (active)	2.34	8.34	> 46	> 9.22	inactive	inactive	
Cc1[nH]c(N)nc(=S)c1CCC(=O)O	> 11.4	-7.6	inactive	1.85	-3.94	> 46	> 9.22	inactive	inactive	
O=C1C2[C@@H](c3ccccc3)N[C@@H](c3ccccc3)C1[C@H](c1ccccc1)N[C@H]2c1ccccc1	> 11.4	-5.02	inactive	3.11	1.27	> 46	> 9.22	inactive	inactive	
Cc1c(C)c(C)c(CC2(C)CSC2)c(CC2(C)CSC2)c1C	> 11.4	10.3	inactive	0.756	6.86	> 46	> 9.22	inactive	inactive	
